Experimental data from PubChem BioAssay (NCATS).
Results filed as inconclusive are left out. Entries that show only a call come without a potency. Activity calls are given as the source filed them. Calls come from the whole dose curve; as a rule, active = well fitted curve in the direction sought with a large enough effect; inconclusive = small, poorly fitted or top-dose-only effect, or another doubt; inactive = no such curve, though single readings can be large; an effect the other way counts as inactive or inconclusive.

test: qHTS of pediatric cancer cell lines to identify multiple opportunities for drug repurposing: Primary screen for DAOY cells (AID 1347090); conditions: DAOY medulloblastoma viability, CellTiter-Glo luminescence, 48 h; series mostly up to 46 µM; activity change, negative = cytotoxic: at the top concentration; note: nearly all actives have a fitted effect of over 55% in size
Method in brief: (§1)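 Cell viability, CellTiter-Glo luminescence; 500-1,000 cells/well, 8- or 11-point titration, 48 h compound exposure at 37 degrees C, 5% CO2. Controls: DMSO neutral, bortezomib 2.3 µM final as positive.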

Row | Compound | Potency | activity change, negative = cytotoxic
1 | COC(=O)C1=CCCN(C)C1 | inactive | 
2 | COc1ccc(C(=O)N2CCCC2=O)cc1 | inactive | 
3 | NC(=O)CN1CCCC1=O |  | 11% (inactive)
4 | O=C(O)c1nn(Cc2ccc(Cl)cc2Cl)c2ccccc12 |  | 7.34% (inactive)

test: qHTS of pediatric cancer cell lines to identify multiple opportunities for drug repurposing: Primary screen for SJ-GBM2 cells (AID 1347091); conditions: SJ-GBM2 viability, CellTiter-Glo luminescence, 48 h; series mostly up to 46 µM; activity change, negative = cytotoxic: at the top concentration
Method in brief: as §1

Row | Compound | Potency | activity change, negative = cytotoxic
5 | COC(=O)C1=CCCN(C)C1 | inactive | 
6 | COc1ccc(C(=O)N2CCCC2=O)cc1 | inactive | 
7 | NC(=O)CN1CCCC1=O |  | 15.3% (inactive)
8 | O=C(O)c1nn(Cc2ccc(Cl)cc2Cl)c2ccccc12 | inactive | 

test: qHTS of pediatric cancer cell lines to identify multiple opportunities for drug repurposing: Primary screen for A673 cells (AID 1347092); conditions: A673 Ewing sarcoma viability, CellTiter-Glo ATP luminescence, 48 h; series mostly up to 46 µM; activity change, negative = cytotoxic: at the top concentration; note: nearly all actives have a fitted effect of over 45% in size
Method in brief: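 A673 cells (500-1,000 cells/well in growth media) were pre-incubated 5 h at 37 degrees C, then exposed to compounds for 48 h. Viability was read as CellTiter-Glo luminescence; concentration-response curves came directly from the primary screen.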

Row | Compound | Potency | activity change, negative = cytotoxic
9 | COC(=O)C1=CCCN(C)C1 | inactive | 
10 | COc1ccc(C(=O)N2CCCC2=O)cc1 |  | -18.6% (inactive)
11 | NC(=O)CN1CCCC1=O |  | 10.6% (inactive)
12 | O=C(O)c1nn(Cc2ccc(Cl)cc2Cl)c2ccccc12 | inactive | 
